# Results reported in PubChem BioAssay (NCATS).
# Results filed as inconclusive are left out. A call without a number means that no potency is given here. Active and inactive are the calls of the source. Calls follow the shape of the dose curve; as a rule, active = well fitted inhibition curve with a large enough effect; inconclusive = small, poorly fitted or top-dose-only effect; inactive = flat fitted curve, though single readings scatter.
# Tests used:
# Assay in all cases: qHTS profiling for inhibitors of Plasmodium falciparum proliferation (AID 504749); also: nearly all actives have a fitted effect of over 60% in size
# Settings in all cases: P. falciparum in erythrocytes, SYBR Green DNA, 72 h; series mostly up to 28.7 µM
# ECU = system: ECU
# How it was run: (§1)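 Fluorescence of SYBR Green-bound parasite DNA, read at 485/535 nm, served as the growth measure. Infected erythrocytes were cultured with compound 72 h; artemisinin (0.29 uM) and DMSO wells defined the normalization range.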
# FAB9 = system: FAB9
# How it was run: as §1
# GB4 = system: GB4
# How it was run: as §1
# HB3 = system: HB3
# How it was run: as §1
# JCK = system: JCK
# How it was run: as §1
# P93_24 = system: P93_24
# How it was run: as §1
# PAD = system: PAD
# How it was run: as §1
# PC15 = system: PC15
# How it was run: as §1
# PC49 = system: PC49
# How it was run: as §1
# SC27B = system: SC27B
# How it was run: as §1
# TAB109 = system: TAB109
# How it was run: as §1
# TAB113 = system: TAB113
# How it was run: as §1
# TAB165 = system: TAB165
# How it was run: as §1
# P94_40 = system: P94_40
# How it was run: as §1
# PC26 = system: PC26
# How it was run: as §1
# ICS = system: ICS
# How it was run: as §1
# N140 = system: N140
# How it was run: as §1
# W2 = system: W2
# How it was run: as §1
# Potency is read from the fitted curve at half-maximal effect.
Structure (SMILES),Potency (ECU),Potency (FAB9),Potency (GB4),Potency (HB3),Potency (JCK),Potency (P93_24),Potency (PAD),Potency (PC15),Potency (PC49),Potency (SC27B),Potency (TAB109),Potency (TAB113),Potency (TAB165),Potency (P94_40),Potency (PC26),Potency (ICS),Potency (N140),Potency (W2)
O=C(O)CCC/C=C\C[C@@H]1[C@@H](/C=C/[C@@H](O)COc2cccc(C(F)(F)F)c2)[C@H](O)C[C@@H]1O,inactive,inactive,inactive,inactive,inactive,inactive,inactive,inactive,inactive,inactive,inactive,inactive,inactive,,,,,
C[C@]12CCC(=O)C[C@@H]1CC[C@@H]1[C@@H]2CC[C@]2(C)C=CC[C@@H]12,inactive,inactive,inactive,,inactive,inactive,inactive,inactive,inactive,inactive,inactive,inactive,inactive,inactive,inactive,,,
CCN(CC)CCOc1ccccc1OC,inactive,inactive,,inactive,inactive,inactive,inactive,inactive,inactive,inactive,inactive,inactive,inactive,inactive,inactive,inactive,inactive,
C[C@@](Cc1ccc(O)c(O)c1)(NN)C(=O)O,inactive,inactive,inactive,inactive,inactive,inactive,inactive,inactive,inactive,inactive,inactive,inactive,inactive,,inactive,,inactive,inactive
CSCCC(N)C(=O)O (centres undefined),inactive,inactive,,inactive,inactive,,inactive,inactive,inactive,inactive,inactive,inactive,inactive,inactive,,inactive,inactive,inactive
CC(C)OC(=O)Nc1ccc2nc(-c3cscn3)[nH]c2c1,inactive,inactive,inactive,inactive,inactive,inactive,inactive,inactive,inactive,inactive,inactive,inactive,inactive,inactive,inactive,,inactive,inactive
Cc1c(C)c2c(c(C)c1OC(=O)CCC(=O)O)CC[C@@](C)(CCC[C@H](C)CCC[C@H](C)CCCC(C)C)O2,inactive,inactive,inactive,,inactive,inactive,inactive,,inactive,inactive,inactive,inactive,inactive,inactive,inactive,11.2 µM (active),inactive,
COc1ccc(-c2noc(CC(=O)O)c2-c2ccc(OC)cc2)cc1,inactive,inactive,,inactive,inactive,inactive,inactive,inactive,inactive,inactive,inactive,inactive,inactive,inactive,inactive,inactive,inactive,inactive
CN1C(C(=O)Nc2ccccn2)C(=O)c2sc(Cl)cc2S1(=O)=O (centres undefined),inactive,inactive,inactive,inactive,inactive,inactive,inactive,inactive,inactive,inactive,inactive,inactive,inactive,inactive,,,inactive,inactive
CN1CCc2c(c3ccccc3n2Cc2ccccc2)C1,inactive,inactive,,inactive,inactive,inactive,inactive,inactive,inactive,inactive,inactive,inactive,,,,inactive,inactive,2.56 µM (active)
CS(=O)(=O)c1ccc([C@@H](O)[C@@H](COC(=O)CN)NC(=O)C(Cl)Cl)cc1,inactive,inactive,,inactive,inactive,,inactive,inactive,inactive,inactive,8.91 µM (active),inactive,,,inactive,,inactive,
COc1ccc2c(=O)c(C)c(-c3ccccc3)oc2c1CN(C)C,inactive,inactive,inactive,inactive,inactive,,inactive,inactive,inactive,inactive,inactive,inactive,inactive,,inactive,,,6.75 µM (active)
O=[N+]([O-])c1c(Cl)cccc1-c1c[nH]cc1Cl,inactive,inactive,inactive,inactive,inactive,inactive,inactive,inactive,inactive,inactive,inactive,inactive,inactive,,inactive,,inactive,
Cc1cccc(C)c1NC(=O)C1CCCCN1C (centres undefined),inactive,inactive,,inactive,inactive,inactive,inactive,inactive,inactive,inactive,inactive,inactive,inactive,inactive,inactive,inactive,inactive,
CN(C)CCOc1ccc(/C(=C(/CCCl)c2ccccc2)c2ccccc2)cc1,inactive,inactive,,inactive,inactive,inactive,inactive,,inactive,inactive,inactive,inactive,inactive,inactive,inactive,inactive,inactive,inactive
CCCc1nc(C(C)(C)O)c(C(=O)OCc2oc(=O)oc2C)n1Cc1ccc(-c2ccccc2-c2nn[nH]n2)cc1,inactive,inactive,inactive,inactive,inactive,inactive,inactive,inactive,inactive,inactive,inactive,inactive,inactive,inactive,inactive,,inactive,inactive
CN(C)c1ccc(C(=C2C=CC(=[N+](C)C)C=C2)c2c(O)c(S(=O)(=O)[O-])cc3cc(S(=O)(=O)O)ccc23)cc1,inactive,inactive,,inactive,inactive,inactive,inactive,inactive,inactive,inactive,inactive,inactive,inactive,inactive,inactive,inactive,inactive,inactive
CC(=O)[O][Al][O]C(C)=O,inactive,inactive,,inactive,inactive,inactive,inactive,inactive,inactive,inactive,inactive,inactive,inactive,inactive,inactive,inactive,inactive,inactive

Structure (SMILES),Potency (ECU),Potency (FAB9),Potency (GB4),Potency (HB3),Potency (JCK),Potency (P93_24),Potency (PAD),Potency (PC15),Potency (PC49),Potency (SC27B),Potency (TAB109),Potency (TAB113),Potency (TAB165),Potency (P94_40),Potency (PC26),Potency (ICS),Potency (N140),Potency (W2)
CCCCCCCCCCCCCCCCCCCCCC(=O)Nc1ccn([C@@H]2O[C@H](CO)[C@@H](O)[C@@H]2O)c(=O)n1,inactive,inactive,,inactive,inactive,inactive,inactive,inactive,inactive,inactive,inactive,inactive,inactive,inactive,inactive,,inactive,
CC1CCC(NC(=O)N(CCCl)N=O)CC1 (centres undefined),inactive,inactive,,inactive,inactive,inactive,inactive,inactive,inactive,inactive,inactive,inactive,inactive,inactive,inactive,inactive,inactive,10.7 µM (active)
O.O.O.O.O.O.O.O=S(=O)([O-])[O-].[Co+2],12.6 µM (active),11.2 µM (active),8.49 µM (active),,12.6 µM (active),inactive,inactive,inactive,7.94 µM (active),7.94 µM (active),7.94 µM (active),6.31 µM (active),10 µM (active),inactive,,5.62 µM (active),12.6 µM (active),5.36 µM (active)
CCCCC/C=C\C/C=C\C/C=C\CCCCC(=O)O,inactive,inactive,,inactive,inactive,inactive,inactive,inactive,inactive,inactive,inactive,,inactive,inactive,inactive,,inactive,inactive
Cc1cc(C(=O)NCCc2ccc(S(=O)(=O)NC(=O)NN3CCCCCC3)cc2)no1,inactive,inactive,,inactive,inactive,inactive,inactive,inactive,inactive,inactive,inactive,inactive,inactive,inactive,,inactive,inactive,inactive
CCSc1ccc2c(c1)N(CCCN1CCN(C)CC1)c1ccccc1S2,inactive,inactive,,inactive,inactive,inactive,inactive,inactive,inactive,,inactive,,inactive,inactive,inactive,,inactive,
O=c1n(CC2CO2)c(=O)n(CC2CO2)c(=O)n1CC1CO1 (centres undefined),inactive,inactive,,inactive,inactive,,,inactive,inactive,inactive,,inactive,,,inactive,,inactive,
C[C@H](CCCC(C)(C)O)[C@H]1CC[C@H]2[C@@H]3CC=C4C[C@@H](O)CC[C@]4(C)[C@H]3CC[C@]12C,inactive,inactive,inactive,,inactive,inactive,inactive,inactive,inactive,inactive,inactive,inactive,inactive,,inactive,12.6 µM (active),inactive,inactive
CCCCCc1ccc(C)cc1O,inactive,inactive,,inactive,inactive,inactive,inactive,inactive,inactive,inactive,inactive,inactive,,inactive,inactive,7.08 µM (active),inactive,
CCN(CC)CCC(=O)N1c2ccccc2Sc2ccc(C(F)(F)F)cc21,inactive,inactive,,inactive,inactive,,inactive,,inactive,inactive,,inactive,inactive,inactive,,,inactive,5.36 µM (active)
C#C[C@]1(O)CC[C@@H]2[C@H]3CCC4=CC(=O)CC[C@H]4[C@H]3C(=C)C[C@@]21CC,inactive,inactive,,inactive,inactive,inactive,inactive,inactive,inactive,inactive,inactive,inactive,inactive,inactive,,,inactive,
Cc1cc(-c2ccc(N=Nc3c(S(=O)(=O)O)cc4cc(S(=O)(=O)O)cc(N)c4c3O)c(C)c2)ccc1N=Nc1c(S(=O)(=O)O)cc2cc(S(=O)(=O)O)cc(N)c2c1O,inactive,inactive,inactive,inactive,inactive,,,inactive,inactive,inactive,,inactive,12.6 µM (active),,,,,inactive
O=C1CCC(c2ccccc2)(C2CCN(Cc3ccccc3)CC2)C(=O)N1 (centres undefined),inactive,inactive,,inactive,inactive,inactive,inactive,inactive,inactive,inactive,,inactive,inactive,inactive,inactive,inactive,inactive,6.75 µM (active)
c1ccc2c(c1)Sc1ccccc1N2CCN1CCCC1,10 µM (active),inactive,7.57 µM (active),,inactive,7.08 µM (active),7.94 µM (active),11.2 µM (active),,8.91 µM (active),8.91 µM (active),5.01 µM (active),7.08 µM (active),7.94 µM (active),12 µM (active),3.98 µM (active),7.94 µM (active),1.69 µM (active)
CC/C=C\C/C=C\C/C=C\CCCCCCCC(=O)O,inactive,inactive,inactive,inactive,inactive,inactive,,inactive,inactive,inactive,inactive,inactive,,inactive,,,inactive,inactive
Oc1ccc(Cl)c2c1CCC2,inactive,inactive,inactive,inactive,inactive,inactive,inactive,inactive,inactive,inactive,inactive,inactive,inactive,inactive,inactive,,inactive,inactive
O=C(c1cc2ccccc2o1)N1CCN(Cc2ccccc2)CC1,,inactive,,inactive,inactive,,,inactive,inactive,,8.91 µM (active),,11.2 µM (active),inactive,,inactive,,
